# Compounds with a hit are over-represented: about 11% of the library has one in this group of screens.
# HCV inhibitor – inhibitors of hepatitis C virus infection. hit rate 3.4% among 340,000. Potency, µM (top dose mostly 41.8 µM), for the others: at the top dose activity change, negative = inhibition, most hits filed as inhibitors. Huh7.5.1 HCVcc-Cre infection, luciferase reporter, 44 h
#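 Infectious HCV cell culture screen: compound-treated cells (1,000/well, pre-plated 4 h) are infected with HCVcc-Cre at roughly 0.5 moi and grown 44 h. Infection is quantified by luciferase signal after 15 min substrate incubation at room temperature.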
# Pf growth 48h – inhibits P. falciparum growth in the first generation, 48 h. P. falciparum luciferase growth in erythrocytes, 48 h. Potency, µM (doses to about 28.7 µM), for inactives: at the top dose activity change, negative = inhibition, most hits filed as inhibitors. hit rate 5.9% among 310,000
#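 Compounds are pin-transferred into medium, infected erythrocytes (2% hematocrit, 0.1% parasitemia final) are added, and plates sit one parasite generation at 37 C in 5% CO2. Detection reagent is then added and luminescence measured.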
# AMA1 RON2 block – disrupts binding of P. falciparum AMA1 to RON2; AlphaScreen AMA1-biotinylated RON2 peptide binding; hit rate 0.2% among 360,000; Potency, µM (doses to about 58.2 µM), for inactives: top-dose activity change, negative = inhibition, usual class: inhibitors;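 also: 0% = vehicle wells and -100% = peptide control; nearly all actives have a fitted effect of over 45% in size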
#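 AMA1 (3D7) with his tag at 25 nM final met compounds first, then biotinylated RON2 peptide at 25 nM; detection used donor plus acceptor beads, 10 µg/mL apiece, read by AlphaScreen after 30 min at room temperature.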
# Pf growth 96h – inhibits malaria parasite growth, 96 h. P. falciparum luciferase reporter growth, 96 h. Potency, µM (series often up to 28.7 µM), for the others: at the highest dose activity change, negative = inhibition, actives largely listed as inhibitors. hit rate 6.9% among 320,000
#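 Luminescence readout: decreased luciferase signal marks inhibited growth of reporter-expressing P. falciparum in infected red cells (2% hematocrit, 0.05% parasitemia final), exposed to compound two generations (96 h, 37 C, 5% CO2).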
# AmpC inh detg – blocks E. coli AmpC beta-lactamase in detergent assay | P00811 | AmpC hydrolysis of nitrocefin, absorbance 480 nm, 0.01% Triton | Potency, µM (series often up to 114 µM), for inactives: at the top dose activity change, negative = inhibition, hits mostly inhibitors | hit rate 0.041% among 370,000;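 also: 0% = no-compound wells and -100% = no-enzyme wells; nearly all actives have a fitted effect of over 25% in size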
# Target sequence (P00811 whole entry, looked up): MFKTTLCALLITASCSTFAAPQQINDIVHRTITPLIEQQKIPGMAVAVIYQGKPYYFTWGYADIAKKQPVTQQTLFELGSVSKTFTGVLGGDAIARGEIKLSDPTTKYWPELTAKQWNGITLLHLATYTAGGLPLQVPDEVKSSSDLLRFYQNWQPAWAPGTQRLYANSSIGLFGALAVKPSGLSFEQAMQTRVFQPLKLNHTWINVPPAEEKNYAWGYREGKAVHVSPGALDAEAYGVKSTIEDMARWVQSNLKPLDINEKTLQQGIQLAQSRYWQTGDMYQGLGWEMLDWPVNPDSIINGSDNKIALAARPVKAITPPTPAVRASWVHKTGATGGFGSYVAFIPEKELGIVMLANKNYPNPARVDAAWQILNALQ
#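 20 mM phosphate pH 7.0 + 0.01% (detergent screen) or 0.0001% Triton X-100; 5.3 nM AmpC reagent; cpd preinc 15 min RT; nitrocefin (800 uM stock) to start; A480 q20 s × 4 min; Activity was normalised to no-enzyme and no-compound control wells.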
# AmpC no deterg – blocks E. coli AmpC beta-lactamase in detergent-free assay. P00811. AmpC nitrocefin hydrolysis, absorbance 480 nm, 0.0001% Triton. Potency, µM (series often up to 57.1 µM), inactives show top-dose activity change, negative = inhibition, actives largely listed as inhibitors. hit rate 0.52% among 330,000;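 also: plate controls were no compound for no effect and no enzyme for full effect; nearly all actives have a fitted effect of over 20% in size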
#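 AmpC (5.3 nM in the dispensed reagent) in 20 mM phosphate pH 7.0 with 0.01% (detergent screen) or 0.0001% Triton X-100 was preincubated with compounds for 15 min at room temperature. Nitrocefin was then added from an 800 uM solution, and hydrolysis was followed at 480 nm.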
# An asterisk follows results filed as active; ? = inconclusive; / = no result shown; [ ] = another dose, or the depositor's remark. Calls follow the shape of the dose curve; as a rule, active = well fitted curve in the direction sought with a large enough effect; inconclusive = small, poorly fitted or top-dose-only effect, or another doubt; inactive = no such curve, though single readings can be large; an effect the other way counts as inactive or inconclusive. Unless noted, % is scaled to controls: 0 for no effect and ±100 for the full control effect; potency is read from the fitted curve at half-maximal effect.
SMILES,HCV inhibitor,Pf growth 48h,AMA1 RON2 block,Pf growth 96h,AmpC inh detg,AmpC no deterg
Cc1oc2c(O)c(O)ccc2c(=O)c1-c1cnn(-c2ccccc2)c1,-19%,?,41%,-15%,8%,-34%
Cc1nc2ccc(NC(=O)c3ccc(S(=O)(=O)N4CCOCC4)cc3)cc2s1,?,6%,-2%,?,1%,2%
CCCOc1ccc(C2c3c(oc4ccccc4c3=O)C(=O)N2c2nnc(C(C)C)s2)cc1 (centres undefined),/,/,/,/,18%,/
O=c1[nH]c2ccc(S(=O)(=O)N3CCCCC3)cc2o1,20%,8%,6%,10µM*,3%,-22%
COc1ccc(-c2nc3sc(CCNC(=O)c4ccco4)c(C)n3n2)cc1,/,/,/,/,1%,/
CC(C)C1C(=O)N(Cc2cn(CCC3OCCO3)nn2)CCS(=O)(=O)N1Cc1ccc(-c2cccc(N(C)C)c2)cc1 (centres undefined),/,/,18µM*,/,/,/
Cc1ccc(-n2c(SCc3nc(-c4ccc(Cl)cc4)no3)nnc2-c2ccncc2)cc1,/,/,/,/,3%,/
COc1cccc(-n2ccnc2SCC(=O)Nc2c(C)cc(C)cc2C)c1,/,/,/,/,1%,/
COC(=O)c1ccc(NC(=O)CNCc2ccncc2)cc1,4%,21%,-21%,35%,-1%,-19%
CCCOc1ccc2ccccc2c1/C=N/n1cnnc1,?,11%,-3%,25%,-6%,10%
COc1ccccc1CNC(=O)C(CC(C)C)NS(=O)(=O)c1ccc2c(c1)oc(=O)n2C (centres undefined),2%,/,0%,-33%,17%,-18%
O=C(O)CN1C(=O)c2ccc(Oc3ccc4c(c3)C(=O)N(CC(=O)O)C4=O)cc2C1=O,22%,2.1µM*,-8%,50%,2%,-18%
Cc1cc(NC(=O)CCc2nc3cccnc3n2-c2ccccc2)ccc1Br,/,/,/,/,1%,/
O=C1Nc2ccccc2/C1=C/c1ccccc1F,?,0%[0.00184 µM],-6%,11%,-7%,-50%
CC1Cc2cc(/C(O)=C3/C(=O)C(=O)N(CCN4CCOCC4)C3c3ccc([N+](=O)[O-])cc3)ccc2O1 (centres undefined),-1%,24%,-1%,9.3µM*,?,-10%
COc1ccccc1C1C2C(=O)N(c3ccccc3)C(=O)C2ON1c1ccccc1 (centres undefined),7%,1%,0%,8.3µM*,5%,-9%
CCOC(=O)C1CCN(C(=O)c2ccccc2NC(=O)C2=C(C)OCCS2)CC1,17%,10µM*,16%,?,2%,1%
OC(CNCC1(N2CCCCC2)CCCCC1)COc1ccc(Cl)cc1Cl (centres undefined),-22%,3.3µM*,-29%,?,-3%,43%
Cc1ccccc1CCNCc1c(C(=O)O)c(C)n(Cc2c(F)cccc2Cl)c1C,/,/,/,/,22%,/
CCn1c(CNC(=O)COc2ccc(C(C)C)cc2)nnc1SCC(=O)Nc1cc(F)ccc1C,-22%,?,1%,?,-6%,108%
CC(=O)N1CCC2(CC1)OC(=O)C(C)=C2C(=O)Nc1ccccc1C(F)(F)F,/,/,/,/,7%,/
N#C/C(=C(/O)CN1CCOCC1)c1nc(-c2ccccc2)cs1,3%,/,6%,?,-10%,-22%
CCOc1ccc(-c2nc(N)ncc2Oc2ccc(OC)cc2)c(O)c1,14µM*,12µM*,-21%,?,-10%,-6%
COc1nc(-c2ccccc2)cc(-c2ccc(OC)c(OC)c2)n1,1.8µM*,-17%,15%,28%,0%,162%
Nc1cc(-c2ccc(Br)cc2)nn1S(=O)(=O)c1ccccc1,6%,?,3%,?,-11%,?

# High-throughput results deposited in PubChem by National Center for Advancing Translational Sciences (NCATS).
